Hits are enriched below; roughly 3% of the tested compounds scored in any of these assays.
Glyco luc inh = N-linked glycosylation inhibition; reporter increase, % at 12.5 µM; 360,000 compounds, 0.23% hits; AID 588692; D54 ERlucT glycosylation luciferase reporter, 24 h; percent of 100 nM tunicamycin response;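 active = mean luciferase reporter signal, scaled so untreated is 0 and the glycosylation-blocking control 100, at or above a set limit in every replicate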;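 also: luciferase carries N-glycosylation sites so blocking glycosylation raises the light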
Vif imaging = inhibitors of HIV Vif; HEK293T cells, Vif self-association by quenched fluorescence, imaging, 24 h; inhibition, % at 7.49 µM; AID 602346; 340,000 compounds, 0.35% hits; in the data active = inhibition above about 50%, passing the limit was not always enough
esBAF inh = blocks esBAF chromatin remodeling in mouse ES cells. Bmi1-luciferase knock-in reporter, 24 h; 100% = twice the neutral-well signal. reporter increase, % at 12.5 µM. 350,000 compounds, 2% hits; in the data active = activation above about 40%;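 also: a rise in the Bmi1 reporter signal indicates esBAF inhibition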
Wnt bcat act = activates Wnt/beta-catenin signaling in a reporter cell assay; 300,000 compounds, 1.2% hits; activator, plate reader; activation, % at 9.35 µM; AID 743398; in the data active = activation above about 30%, passing the limit was not always enough
PfHsp90 set2 = reduces growth (ATP signal) of yeast expressing P. falciparum Hsp90; S. cerevisiae expressing PfHsp90, BacTiter-Glo ATP, 48 h; yeast lacking PDR1 and PDR3 efflux regulators; inhibition, % at 9.4 µM; 310,000 compounds, 0.32% hits;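 active = every replicate shows inhibition above about 80%, whatever the replicate mean, limit read from the data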
MITF TRPM1 HTS = MITF TRPM1 promoter activation in melanoma cells; AID 588334; SK-MEL-5 TRPM1-promoter luciferase, 24 h; % of positive control, neutral wells = 0; activation, % at 12.5 µM; 300,000 compounds, 0.75% hits;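 active = mean activation of at least 80% with every replicate also reaching 80%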
Each line names hits and unclear results; the compound was inactive in the other large screens.

Cc1ccc(/C=N/NC(=O)c2ccco2)cc1	Wnt bcat act 39 (no result: esBAF inh, MITF TRPM1 HTS)
COc1ccccc1Nc1nc(N)nc(-c2oc3ccccc3c2C)n1	none (no result: Wnt bcat act, MITF TRPM1 HTS)
Cc1ccnc(NC(=O)CCC(=O)N(CC(=O)NCc2ccc(F)cc2)Cc2ccco2)c1	none
O=c1[nH]c(Sc2ccc([N+](=O)[O-])cc2[N+](=O)[O-])nc2ccccc12	none (no result: esBAF inh, MITF TRPM1 HTS)
Cc1cccc(NC(=S)N(CCN2CCOCC2)Cc2ccccc2F)c1	none
CCCCCC(=O)N(O)C1CC(=O)N(c2ccccc2)C1=O (stereo not given)	PfHsp90 set2 105 (no result: esBAF inh, Wnt bcat act)
COc1ccc(C)cc1Nc1nc(N)c2ccccc2n1	none (no result: MITF TRPM1 HTS)
Cc1cc(C)nc(N/N=C/c2ccccc2OCc2ccc(Cl)cc2)n1	Wnt bcat act 35 (no result: esBAF inh)
O=C(Nc1ccc2c(c1)OCO2)Nc1ccc2c(c1)OCO2	none (no result: esBAF inh)
c1ccc(N2CCN(c3cnc4ccccc4n3)CC2)cc1	none (no result: Wnt bcat act)
C=COCCNC(=S)N1CCOCCOCCN(C(=S)NCCOC=C)CCOCC1	none (no result: esBAF inh)
C=CCn1c(O)c(N=Nc2ccccc2)c2ccccc21	none
O=c1[nH]c(-c2ccco2)nc2sc3c(c12)CCCC3	Wnt bcat act 39 (no result: esBAF inh)
Cc1nc2ccc(NC(=O)Cc3cccs3)cc2s1	esBAF inh 70.8, Wnt bcat act 61.3, MITF TRPM1 HTS 88.1
CC(=O)c1cccc(NC(=O)CCc2nnc3ccc(N4CCOCC4)nn23)c1	none
COc1ccc(C2=NN(C(=O)CN3CCCCC3)C(c3ccc(C)cc3)C2)cc1 (stereo not given)	none
COC(=O)c1[nH]c(C)c(/C(O)=C2\C(=O)C(=O)N(CCN3CCOCC3)C2c2ccccc2OC)c1C (stereo not given)	none
COc1cc(C)c(CN2CCN(S(=O)(=O)c3ccc(Cl)s3)CC2)cc1OC	none
COc1cc(NC(=O)c2nccnc2N)cc(C(=O)Nc2cccc(C(F)(F)F)c2)c1	none
Oc1ccc2ccccc2c1/C=N/Nc1nnc(-c2ncc[nH]2)c2ccccc12	Vif imaging 87.0, PfHsp90 set2 121.5 (no result: Wnt bcat act, MITF TRPM1 HTS)
COc1ccc(-c2csc(N3CCSCC3)n2)cc1	esBAF inh 46.6, Wnt bcat act inconclusive
O=C(Nc1ccccc1)OCCCc1ccccc1	esBAF inh 57.1, Wnt bcat act inconclusive
Cc1c(C(=O)N/N=C/c2cccnc2)sc(N)c1C#N	Glyco luc inh 40
N/C(=N\OC(=O)C1CCCCC1)c1ccc(Br)cc1	esBAF inh 66 (no result: MITF TRPM1 HTS)
O=C(COc1ccc(Br)cc1)OCC(=O)N1CCOCC1	none
CCOC(=O)c1sc2ccccc2c1OC(=O)c1ccccc1OC	none (no result: Wnt bcat act)
O=C(c1cc(COc2ccc3c(c2)CCCC3)on1)N1CCCC1	esBAF inh 67.8, MITF TRPM1 HTS 123.9 (no result: PfHsp90 set2)
O=C(COc1ccc2cc(Br)ccc2c1)N1CCOCC1	esBAF inh 48 (no result: MITF TRPM1 HTS)
COCc1nnc(NC(=O)c2sc3ccccc3c2Cl)s1	esBAF inh 50.8, Wnt bcat act inconclusive (no result: MITF TRPM1 HTS)
CSc1ccccc1OCc1cc(C(=O)N2CCCC(C)C2)no1 (stereo not given)	esBAF inh 61.8, Wnt bcat act 50.7, MITF TRPM1 HTS 158.6
O=C(CCNC(=O)c1ccc(Br)cc1)Nc1ccc(S(=O)(=O)N2CCOCC2)cc1	Wnt bcat act 35.9
COc1ccc(/C=C/C(=O)NC(=S)NNC(=O)c2cccnc2)cc1	none (no result: esBAF inh, Wnt bcat act)
O=C(Oc1c(Cl)cc(Cl)c2cccnc12)c1cccc([N+](=O)[O-])c1	PfHsp90 set2 107.0 (no result: esBAF inh, Wnt bcat act)
Cc1ccc(C(=O)Nc2nnc(COCCO)s2)cc1	esBAF inh 49.7 (no result: PfHsp90 set2, MITF TRPM1 HTS)
O=C(Nc1ccc(Cl)cc1)Nc1ccc2c(c1)OCO2	esBAF inh 60, Wnt bcat act 38
CN(C(=O)c1ccc2c(c1)CCN2S(C)(=O)=O)c1ccccc1	none
O=C(/C=C/c1ccccc1)NCCC1=CCCCC1	esBAF inh 71.2
COc1ccc([N+](=O)[O-])cc1NC(=O)COC(=O)Cn1cnc2ccccc2c1=O	none (no result: PfHsp90 set2)
CO[C@@H]1CN(C)C(=O)c2ccc(NC(=O)c3ccccc3)cc2OC[C@@H](C)N(C)C[C@@H]1C	none (no result: Glyco luc inh, Vif imaging, Wnt bcat act, PfHsp90 set2, MITF TRPM1 HTS)
C=CCn1c(O)c(N=Nc2ccccc2O)c2ccccc21	PfHsp90 set2 195
COc1ccc(C2Nc3ccccc3C(=O)N2c2ccc(C)cc2)cc1Cn1nc(C)c([N+](=O)[O-])c1C (stereo not given)	esBAF inh 86, MITF TRPM1 HTS 90

Screens deposited in PubChem by Broad Institute.
